The full data set covers some 7,900 targets. This sample favours those with a hit. About 0.6% of all pairs of compound and target were hits.
Each target was assayed with c1cn2cc(-c3ccc4cn[nH]c4c3)nc(Nc3ccc(N4CCOCC4)cc3)c2n1 [entospletinib] (assay: log2 fold change, soluble protein after heating vs DMSO (PISA); higher = thermal stabilisation; K562 cells, 10 uM, 30 min; active = over 0.2 and 3.5 SD of the protein, either way, in both replicates (recomputed)).
Procedure, shortened: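 K562 cells at 2×10^6 cells/mL were treated with 10 μM compound for 30 min. Aliquots were heated for 3 min across 48°C-58°C, pooled, and extracted in PBS with 0.5% NP-40 at 4°C; soluble protein was the supernatant after 21,000xg for 90 min. Soluble protein was quantified by TMTpro 16plex LC-MS/MS with channel sums equalised, and reported as log2 fold change in thermal stability against DMSO controls, with values from duplicates.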

Chain of UniProt Q8N573 (Q8N573 whole entry, looked up): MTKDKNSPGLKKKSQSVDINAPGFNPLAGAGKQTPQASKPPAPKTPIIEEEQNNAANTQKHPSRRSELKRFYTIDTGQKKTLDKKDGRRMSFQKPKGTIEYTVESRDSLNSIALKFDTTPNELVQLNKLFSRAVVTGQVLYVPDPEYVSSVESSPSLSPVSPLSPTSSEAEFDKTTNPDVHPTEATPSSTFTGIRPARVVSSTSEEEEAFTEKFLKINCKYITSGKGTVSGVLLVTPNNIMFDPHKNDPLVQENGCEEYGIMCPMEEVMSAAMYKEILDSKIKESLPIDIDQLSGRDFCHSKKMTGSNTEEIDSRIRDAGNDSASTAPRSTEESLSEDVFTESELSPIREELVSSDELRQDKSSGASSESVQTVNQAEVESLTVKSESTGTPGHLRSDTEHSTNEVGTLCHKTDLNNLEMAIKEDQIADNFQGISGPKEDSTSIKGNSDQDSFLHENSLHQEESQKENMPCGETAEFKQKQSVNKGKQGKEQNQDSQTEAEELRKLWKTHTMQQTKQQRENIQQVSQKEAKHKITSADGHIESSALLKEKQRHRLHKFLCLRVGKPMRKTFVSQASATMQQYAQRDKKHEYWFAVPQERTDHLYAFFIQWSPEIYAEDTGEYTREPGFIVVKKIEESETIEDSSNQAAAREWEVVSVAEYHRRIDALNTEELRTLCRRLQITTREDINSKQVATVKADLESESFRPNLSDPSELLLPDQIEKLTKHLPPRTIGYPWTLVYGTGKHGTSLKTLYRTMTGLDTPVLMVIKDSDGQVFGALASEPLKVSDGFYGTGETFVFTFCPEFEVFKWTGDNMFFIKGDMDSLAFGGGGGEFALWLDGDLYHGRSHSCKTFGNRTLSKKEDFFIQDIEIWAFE
Chain of UniProt Q9NR45 (Q9NR45 whole entry, looked up): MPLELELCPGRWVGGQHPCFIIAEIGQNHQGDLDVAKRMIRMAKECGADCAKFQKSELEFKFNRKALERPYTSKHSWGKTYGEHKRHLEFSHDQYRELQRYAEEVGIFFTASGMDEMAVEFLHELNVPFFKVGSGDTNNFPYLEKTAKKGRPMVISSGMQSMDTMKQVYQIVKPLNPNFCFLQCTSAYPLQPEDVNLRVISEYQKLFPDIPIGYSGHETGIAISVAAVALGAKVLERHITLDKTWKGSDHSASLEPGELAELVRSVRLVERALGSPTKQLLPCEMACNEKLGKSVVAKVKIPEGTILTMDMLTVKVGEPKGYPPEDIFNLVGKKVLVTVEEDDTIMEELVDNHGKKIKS
Chain of UniProt Q12986 (Q12986 whole entry, looked up): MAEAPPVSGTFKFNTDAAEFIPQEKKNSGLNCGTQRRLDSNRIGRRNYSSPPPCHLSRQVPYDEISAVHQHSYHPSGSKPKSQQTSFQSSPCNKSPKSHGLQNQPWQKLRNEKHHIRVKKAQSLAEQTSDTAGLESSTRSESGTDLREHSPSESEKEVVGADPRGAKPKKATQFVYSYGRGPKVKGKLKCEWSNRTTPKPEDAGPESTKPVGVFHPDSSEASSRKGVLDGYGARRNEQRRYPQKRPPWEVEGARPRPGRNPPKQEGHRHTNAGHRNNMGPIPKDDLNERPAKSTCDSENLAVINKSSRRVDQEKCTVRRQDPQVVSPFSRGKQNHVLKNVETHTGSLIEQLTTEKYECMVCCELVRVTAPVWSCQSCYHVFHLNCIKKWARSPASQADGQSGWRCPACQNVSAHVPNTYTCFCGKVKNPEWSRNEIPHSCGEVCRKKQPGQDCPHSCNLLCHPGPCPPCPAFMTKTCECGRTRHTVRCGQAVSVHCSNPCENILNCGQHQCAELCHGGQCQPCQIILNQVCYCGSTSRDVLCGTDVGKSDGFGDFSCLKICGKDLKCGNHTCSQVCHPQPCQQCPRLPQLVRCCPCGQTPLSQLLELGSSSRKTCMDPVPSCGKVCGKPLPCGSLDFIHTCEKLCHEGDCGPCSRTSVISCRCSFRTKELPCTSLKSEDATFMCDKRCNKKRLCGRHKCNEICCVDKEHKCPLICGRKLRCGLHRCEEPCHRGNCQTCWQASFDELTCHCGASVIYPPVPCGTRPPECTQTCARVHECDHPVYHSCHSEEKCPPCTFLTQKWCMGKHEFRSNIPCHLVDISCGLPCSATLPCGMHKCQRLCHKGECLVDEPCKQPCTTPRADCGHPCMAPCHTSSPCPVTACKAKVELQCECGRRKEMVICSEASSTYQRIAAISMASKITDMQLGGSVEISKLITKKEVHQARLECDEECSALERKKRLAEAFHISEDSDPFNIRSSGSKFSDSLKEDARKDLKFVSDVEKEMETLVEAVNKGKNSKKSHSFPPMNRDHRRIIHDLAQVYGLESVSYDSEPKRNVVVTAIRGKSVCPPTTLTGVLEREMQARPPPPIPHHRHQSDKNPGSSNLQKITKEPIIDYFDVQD
Chain of UniProt Q15102 (Q15102 whole entry, looked up): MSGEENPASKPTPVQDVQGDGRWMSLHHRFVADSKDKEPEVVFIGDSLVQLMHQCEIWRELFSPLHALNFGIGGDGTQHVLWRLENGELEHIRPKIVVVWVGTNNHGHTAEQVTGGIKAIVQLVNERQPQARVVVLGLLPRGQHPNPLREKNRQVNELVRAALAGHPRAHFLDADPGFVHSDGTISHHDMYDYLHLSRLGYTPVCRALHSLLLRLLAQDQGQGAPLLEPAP
Chain of UniProt Q7Z3U7 (Q7Z3U7 whole entry, looked up): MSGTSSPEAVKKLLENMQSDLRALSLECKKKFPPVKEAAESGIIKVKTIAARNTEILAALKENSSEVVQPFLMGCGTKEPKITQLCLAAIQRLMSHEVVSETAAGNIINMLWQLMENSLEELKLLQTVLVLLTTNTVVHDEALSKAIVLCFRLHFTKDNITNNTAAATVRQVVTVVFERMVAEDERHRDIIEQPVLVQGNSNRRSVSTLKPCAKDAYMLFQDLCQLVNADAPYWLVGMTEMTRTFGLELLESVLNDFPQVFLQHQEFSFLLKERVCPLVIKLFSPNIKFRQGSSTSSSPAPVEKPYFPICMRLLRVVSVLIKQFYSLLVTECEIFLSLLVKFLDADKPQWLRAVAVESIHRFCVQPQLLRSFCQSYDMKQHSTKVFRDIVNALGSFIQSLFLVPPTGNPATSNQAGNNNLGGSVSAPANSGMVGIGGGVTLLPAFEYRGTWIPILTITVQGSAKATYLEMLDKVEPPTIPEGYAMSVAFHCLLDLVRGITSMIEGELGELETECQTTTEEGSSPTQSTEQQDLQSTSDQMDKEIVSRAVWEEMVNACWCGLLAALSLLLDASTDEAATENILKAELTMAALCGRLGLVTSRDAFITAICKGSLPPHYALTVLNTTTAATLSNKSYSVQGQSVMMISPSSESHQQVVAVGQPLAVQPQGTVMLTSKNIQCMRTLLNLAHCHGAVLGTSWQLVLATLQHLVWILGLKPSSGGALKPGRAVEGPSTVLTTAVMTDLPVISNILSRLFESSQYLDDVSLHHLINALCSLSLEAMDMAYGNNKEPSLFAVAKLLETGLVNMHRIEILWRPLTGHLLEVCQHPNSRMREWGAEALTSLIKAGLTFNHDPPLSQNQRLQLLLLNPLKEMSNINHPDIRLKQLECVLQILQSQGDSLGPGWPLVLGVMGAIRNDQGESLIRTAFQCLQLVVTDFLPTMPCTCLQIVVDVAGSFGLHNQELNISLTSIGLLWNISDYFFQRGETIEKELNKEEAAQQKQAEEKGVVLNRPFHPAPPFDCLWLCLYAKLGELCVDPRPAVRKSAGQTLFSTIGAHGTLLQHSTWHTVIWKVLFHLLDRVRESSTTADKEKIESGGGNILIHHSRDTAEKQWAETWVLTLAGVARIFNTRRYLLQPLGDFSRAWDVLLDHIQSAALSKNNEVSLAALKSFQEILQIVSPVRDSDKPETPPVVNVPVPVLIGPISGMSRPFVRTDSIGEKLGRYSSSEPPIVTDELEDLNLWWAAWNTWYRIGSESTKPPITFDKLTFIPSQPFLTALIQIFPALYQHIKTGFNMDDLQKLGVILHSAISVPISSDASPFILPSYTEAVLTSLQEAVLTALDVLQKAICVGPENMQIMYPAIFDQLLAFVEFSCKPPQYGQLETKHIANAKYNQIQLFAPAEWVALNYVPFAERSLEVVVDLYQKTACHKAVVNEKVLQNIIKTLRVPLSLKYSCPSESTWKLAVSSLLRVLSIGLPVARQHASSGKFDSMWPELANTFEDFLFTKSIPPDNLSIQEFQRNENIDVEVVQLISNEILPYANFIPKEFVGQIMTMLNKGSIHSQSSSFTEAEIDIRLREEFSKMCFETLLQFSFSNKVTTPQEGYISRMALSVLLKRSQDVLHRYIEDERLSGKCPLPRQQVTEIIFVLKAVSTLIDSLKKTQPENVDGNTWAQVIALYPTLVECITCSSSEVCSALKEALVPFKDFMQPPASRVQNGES
Chain of UniProt Q96RE7 (Q96RE7 whole entry, looked up): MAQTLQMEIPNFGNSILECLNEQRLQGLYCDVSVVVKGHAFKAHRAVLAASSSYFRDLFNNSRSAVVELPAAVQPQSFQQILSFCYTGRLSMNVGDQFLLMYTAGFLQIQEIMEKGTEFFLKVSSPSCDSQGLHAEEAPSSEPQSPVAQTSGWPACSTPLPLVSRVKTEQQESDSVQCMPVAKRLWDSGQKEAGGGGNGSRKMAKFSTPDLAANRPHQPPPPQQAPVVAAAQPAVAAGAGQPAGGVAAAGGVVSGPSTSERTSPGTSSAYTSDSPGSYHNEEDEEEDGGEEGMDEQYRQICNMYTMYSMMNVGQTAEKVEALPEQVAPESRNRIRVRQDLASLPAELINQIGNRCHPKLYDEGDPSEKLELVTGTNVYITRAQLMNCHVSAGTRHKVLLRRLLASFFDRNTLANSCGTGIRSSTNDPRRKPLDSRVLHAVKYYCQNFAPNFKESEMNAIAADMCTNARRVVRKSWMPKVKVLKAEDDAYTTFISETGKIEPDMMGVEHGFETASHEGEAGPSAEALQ
Chain of UniProt Q9UI09 (Q9UI09 whole entry, looked up): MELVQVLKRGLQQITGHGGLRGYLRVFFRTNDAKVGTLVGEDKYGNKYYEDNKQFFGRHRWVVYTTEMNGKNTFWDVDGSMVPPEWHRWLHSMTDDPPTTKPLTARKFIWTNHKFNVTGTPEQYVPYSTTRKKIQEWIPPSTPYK
Chain of UniProt O75438 (O75438 whole entry, looked up): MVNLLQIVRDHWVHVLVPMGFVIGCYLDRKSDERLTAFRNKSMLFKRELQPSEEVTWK

log2 fold change, inactive:
OSTM1 (UniProt Q86WC4) 0.118, OGFOD1 (UniProt Q8N543) 0.018, MOV10 (UniProt Q9HCE1) 0.14, NDUFB7 (UniProt P17568) -0.074, OXR1 (UniProt Q8N573) -0.019, NGLY1 (UniProt Q96IV0) 0.081, NUP160 (UniProt Q12769) 0.03, NRDC isoform 2 (UniProt O43847) -0.005, MON2 isoform 5 (UniProt Q7Z3U7) 0.014, OTUD4 (UniProt Q01804) 0.105, NFATC2IP (UniProt Q8NCF5) -0.054, PAFAH1B3 (UniProt Q15102) 0, NSUN2 (UniProt Q08J23) 0.011, OSBPL8 (UniProt Q9BZF1) 0.084, NDFIP1 (UniProt Q9BT67) -0.003, NDUFA12 (UniProt Q9UI09) -0.025, NACC1 (UniProt Q96RE7) -0.019, MKRN2 (UniProt Q9H000) -0.038, NDUFB1 (UniProt O75438) 0.017, OSTC (UniProt Q9NRP0) 0.034, NEDD4L (UniProt Q96PU5) 0.046, MON1A (UniProt Q86VX9) 0.041, NANS (UniProt Q9NR45) 0.025, NFX1 (UniProt Q12986) 0.095, NUP210 (UniProt Q8TEM1) -0.125, MORF4L2 (UniProt Q15014) -0.038, MRPL50 (UniProt Q8N5N7) -0.005, MRPS2 (UniProt Q9Y399) 0.059, OXA1L (UniProt Q15070) -0.014, OSBP (UniProt P22059) -0.013, MRPS33 (UniProt Q9Y291) 0.086, OXR1 isoform 2 (UniProt Q8N573) 0.004, NAGPA (UniProt Q9UK23) -0.109, NMT2 (UniProt O60551) 0.023
